The full ranking holds about 18,000 sequences; the median of “log2 normalized intensity” is about 0.36, and the highest 2% start at about 7.3. What follows is part of a selection rich in the highest values, with near analogues and random picks from the rest.
Target: T1, HNF4alpha8 (COS-7 nuclear extract) (Homo sapiens, UniProt P41235-5 1-452)
T1 sequence: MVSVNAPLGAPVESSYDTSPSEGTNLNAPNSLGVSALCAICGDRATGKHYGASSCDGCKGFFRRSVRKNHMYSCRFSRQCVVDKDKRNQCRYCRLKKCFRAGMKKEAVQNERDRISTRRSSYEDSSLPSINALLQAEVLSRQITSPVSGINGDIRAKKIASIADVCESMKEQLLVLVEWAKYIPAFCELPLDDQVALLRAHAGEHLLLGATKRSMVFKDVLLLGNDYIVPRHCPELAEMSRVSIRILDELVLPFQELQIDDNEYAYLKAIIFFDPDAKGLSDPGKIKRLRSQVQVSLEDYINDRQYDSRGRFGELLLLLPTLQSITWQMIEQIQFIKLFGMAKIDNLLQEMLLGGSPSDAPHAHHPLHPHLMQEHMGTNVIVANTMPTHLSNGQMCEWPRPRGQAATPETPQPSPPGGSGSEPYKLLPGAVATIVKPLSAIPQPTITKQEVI
Experiment: protein-binding microarray; COS-7 nuclear extract on double-stranded Agilent 4x180k PBM; binding buffer, salt, pH and temperature not given in the material; high values mean tight binding
Details: chain copies: 2; label: 3' end of strand 1 on the slide; dsDNA, one strand shown
Procedure, shortened: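 Nuclear extracts of COS-7 cells transiently transfected with a human HNF4α isoform were applied to a custom Agilent SurePrint G3 4x180k array bearing ~44,000 double-stranded ~60-nt test sequences, each in quadruplicate. The bound protein was imaged on an Agilent G2565CA scanner at 2-µm resolution. Binding signal is the normalized, background-corrected gProcessedSignal from Agilent software.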

Sequence | binding signal [log2 normalized intensity]
TAGCCTTATCTCAGATGAGACTTTGGACTTGCCTAGGGAGATTAGAGTATCGGTCGA | 8.64
ATGCTTCAAATATTTGGATAATGTGCCCTTGCCTAGGGAGATTAGAGTATCGGTCGA | 3.92
GAAAAGGCCTGACCTTTGCCCTCTGGCCCTGCCTAGGGAGATTAGAGTATCGGTCGA | 9.29
CTTCCAGTCCACAGTCCAGTGACTATCTGCGCCTAGGGAGATTAGAGTATCGGTCGA | 1.02
AAAGGGACTCATCTCCAAACGAGACTTTGGGCCTAGGGAGATTAGAGTATCGGTCGA | 2.23
GCTAAAAGTTGAATTCTTGACTTTGGACTTGCCTAGGGAGATTAGAGTATCGGTCGA | 6.55
GGACTTTGGTGTCTGACAGATAAGATTTGGGCCTAGGGAGATTAGAGTATCGGTCGA | 2.62
TTGGACTTTGGTCATCCTTTACTTTCCCAAGCCTAGGGAGATTAGAGTATCGGTCGA | 6.14
CTAATGGAGAGGATGGGGACAAAGGTCAAGGCCTAGGGAGATTAGAGTATCGGTCGA | 8.12
AGAATCATCTTTGAGCTGGATGACCTTTGTGCCTAGGGAGATTAGAGTATCGGTCGA | 8.24
GAGAAGTGAACTTTGCCCTCTCTTTCTGGAGCCTAGGGAGATTAGAGTATCGGTCGA | 8.26
AAGAAACTCGTGGCATTTTTGCCCCTGCCCGCCTAGGGAGATTAGAGTATCGGTCGA | 3.61
TAAGACTAACCTTTGACCATCCACGGATGCGCCTAGGGAGATTAGAGTATCGGTCGA | 5.5
CTGAAGAATTTGGACTTTGCACTAAAAGCCGCCTAGGGAGATTAGAGTATCGGTCGA | 7.57
GATCAAGAGGAAGATCTTTTTGATGACTTTGCCTAGGGAGATTAGAGTATCGGTCGA | 0.895
TTGCCTAACTGCTGCATGTCATGACCTTCAGCCTAGGGAGATTAGAGTATCGGTCGA | 3.69
GCCACCCATCAGTGGACTTTGACCTTGTTTGCCTAGGGAGATTAGAGTATCGGTCGA | 10.8
AGACATCGACCTTTGTGGGCTTCAGACATTGCCTAGGGAGATTAGAGTATCGGTCGA | 2.32
ACACAGTACTTTGTACATGGGAATAGACATGCCTAGGGAGATTAGAGTATCGGTCGA | 0.975
CTCCCCTCCTCCAGATGGGCTCATGTAACAGCCTAGGGAGATTAGAGTATCGGTCGA | 2.65
AAATGCTGATAATGATATGGACAATGAAATGCCTAGGGAGATTAGAGTATCGGTCGA | 0.122
AGATGGGGTGAACTTTGGACCACATATAGAGCCTAGGGAGATTAGAGTATCGGTCGA | 7.98
ATCACTGAAGCGACCCCTCGAGGCAACCTTGCCTAGGGAGATTAGAGTATCGGTCGA | 1.75
ACAAAGAAATGTAACCTTTGGCCAATTGCAGCCTAGGGAGATTAGAGTATCGGTCGA | 5.13

Sequence | binding signal [log2 normalized intensity]
CAGCTTTGAAGTGCTTCCTGTGTATTTCTTGCCTAGGGAGATTAGAGTATCGGTCGA | 1.27
AATTCCCTGCAAGGACAAAGGTCATGTTTTGCCTAGGGAGATTAGAGTATCGGTCGA | 7.11
CCTGAGGTGTGAGAGGGCAAAGGTCACAGCGCCTAGGGAGATTAGAGTATCGGTCGA | 8.73
ATGTGGTCAAAACTTTGTTTGAGTTCCAAAGCCTAGGGAGATTAGAGTATCGGTCGA | 1.01
GGGAGGAGGGCAACCTTTGAACTGGGTCTTGCCTAGGGAGATTAGAGTATCGGTCGA | 4.84
TAGGCATGCAAACTTTGTTTAATGATTGCAGCCTAGGGAGATTAGAGTATCGGTCGA | 0.0707
AGCCCCAACCCACTGTTGCCCCTTCCAAAGGCCTAGGGAGATTAGAGTATCGGTCGA | 4.73
GCTAAGAGACAGCTCCACAGCTGGACTTTGGCCTAGGGAGATTAGAGTATCGGTCGA | 5.9
AGGGGTTACTAGTGAGTTGGACTTTGGACCGCCTAGGGAGATTAGAGTATCGGTCGA | 11.6
TAAACCTGTTTGGTATCTACTCGGCAAAACGCCTAGGGAGATTAGAGTATCGGTCGA | 1.28
GGGCGTGTGTTAGACTTTGGACCTGGCCTGGCCTAGGGAGATTAGAGTATCGGTCGA | 7.98
CTGCTTGATAGCCATCTGGTGGACTTTGCTGCCTAGGGAGATTAGAGTATCGGTCGA | 6.09
CTTCCATATAACCCTTGAACCTTCTTCTTGGCCTAGGGAGATTAGAGTATCGGTCGA | 4.81
CTGGAAATGTTTGTAGGGACTTTGACCCCTGCCTAGGGAGATTAGAGTATCGGTCGA | 10.4
GATAACATCTGGACTTTACACAGACCTTTAGCCTAGGGAGATTAGAGTATCGGTCGA | 4.07
GCGCATCGGGCGCCAGCGCCCCCGTGTGGCGCCTAGGGAGATTAGAGTATCGGTCGA | 1.2
ACCTTTGCCTTCTTGACATCTCTCTCTGCAGCCTAGGGAGATTAGAGTATCGGTCGA | -0.0607
CGCATTTCTGCTTCTTCTCATTCTTGGAATGCCTAGGGAGATTAGAGTATCGGTCGA | 1.49
GTGGTCCTAAGACTGACCTTTGATCATTTGGCCTAGGGAGATTAGAGTATCGGTCGA | 9.52
TCCCTTTGATATTTATCAAGATGAACTTTGGCCTAGGGAGATTAGAGTATCGGTCGA | 5.51
AAAATATGGACTTTGGAATTAAGAAAAGCTGCCTAGGGAGATTAGAGTATCGGTCGA | 5.77
CAGGGAGCCCTTATATCCACATGGGTCCAAGCCTAGGGAGATTAGAGTATCGGTCGA | 3.03
AATAGCCCCAAATTCCTTTCAAACTGTATTGCCTAGGGAGATTAGAGTATCGGTCGA | 1.37
AGGTACTAAGAGATTTGAATATGTACATGGGCCTAGGGAGATTAGAGTATCGGTCGA | 0.942

Sequence | binding signal [log2 normalized intensity]
TTGATCCAGGATCCTTCTTGACCAGGCAAGGCCTAGGGAGATTAGAGTATCGGTCGA | 0.747
ATGGACTTTGAAGGAGATTCCTGTGTCAGCGCCTAGGGAGATTAGAGTATCGGTCGA | 1.23
GAGACCCATTTTGGACTTTGACCTCCAAAAGCCTAGGGAGATTAGAGTATCGGTCGA | 11.3
ATCGCCCTTTGAGGAGGCCTTTCCTGACCCGCCTAGGGAGATTAGAGTATCGGTCGA | 3.43
CTGTTTCTTTGTGTGTCAACAGAGTGCTTAGCCTAGGGAGATTAGAGTATCGGTCGA | 1.48
CTGCAGTGTGACCTTTGCCTTCTTGACATCGCCTAGGGAGATTAGAGTATCGGTCGA | 6.8
ACACAAACTATGACCTTTGAAACTTACATTGCCTAGGGAGATTAGAGTATCGGTCGA | 6.68
TGACCTTTGCTCCAGTTCCCAATAATTTCCGCCTAGGGAGATTAGAGTATCGGTCGA | 5.13
GAATAATCCCCTCCTGGACTTTGGTCTCATGCCTAGGGAGATTAGAGTATCGGTCGA | 8
GGAACCAAGAGCAGATTTGTTTGCTCTTTAGCCTAGGGAGATTAGAGTATCGGTCGA | 0.915
GTGACTACCTGGTTAAAAGGACAACCTTCGGCCTAGGGAGATTAGAGTATCGGTCGA | -0.397
AGAGTGAGCAGCACTTTTGGAGTTTGACCTGCCTAGGGAGATTAGAGTATCGGTCGA | 8.51
AGCAATTCAAATTCTTTGCCATGACCTTTGGCCTAGGGAGATTAGAGTATCGGTCGA | 6.24
TAGGTACTATTATTAGAGTCCCTTTTTTAGGCCTAGGGAGATTAGAGTATCGGTCGA | 0.509
TAGACTTTGGACCTGGCCTGCGGGGTCAGGGCCTAGGGAGATTAGAGTATCGGTCGA | 6.35
AACATGTAAATATGACCTTTGCTTTTCAAGGCCTAGGGAGATTAGAGTATCGGTCGA | 5.13
GTGCTTGGACCTGCTCTGTTTTCTTTCGGTGCCTAGGGAGATTAGAGTATCGGTCGA | 1.24
GGCTGCAGAGGTTTCGCAAGGACGTGACCTGCCTAGGGAGATTAGAGTATCGGTCGA | 3.33
TTGTTCAATAAGCAATACATTGAACTTTGAGCCTAGGGAGATTAGAGTATCGGTCGA | 8.23
AGACCTTTGACATCACCTAACTTGTGGCTGGCCTAGGGAGATTAGAGTATCGGTCGA | 1.49
AAGGCATGGGACCTTTGCCCTTCTTGTTAAGCCTAGGGAGATTAGAGTATCGGTCGA | 5.47
GAGGAAAACCAGCTCAGTGGAAATTGTCCTGCCTAGGGAGATTAGAGTATCGGTCGA | 0.989
CTTATCTACTTTAAGATTTGACCCTTGGCCGCCTAGGGAGATTAGAGTATCGGTCGA | 7.78
GTGGGAGAGCAAGGGTCAAGGGTCATTTGTGCCTAGGGAGATTAGAGTATCGGTCGA | 7.65

Sequence | binding signal [log2 normalized intensity]
TCCTAGACCTTTGACCTTTATACCTGTACGGCCTAGGGAGATTAGAGTATCGGTCGA | 6.76
ACTACTAACCGAAAGTCTGACCCTTGACCAGCCTAGGGAGATTAGAGTATCGGTCGA | 7.2
ACAGTTCTGATACATTGGACAACTGTACTTGCCTAGGGAGATTAGAGTATCGGTCGA | 2.21
ATATCCCTGAGAGGCCAGTTTGACCTTTGCGCCTAGGGAGATTAGAGTATCGGTCGA | 8.82
CTTTGAAATGTCCTGAGTGATTGTAGTGTCGCCTAGGGAGATTAGAGTATCGGTCGA | 1.86
ACTGAATGTGACCTTTTGGACCACAGAGTGGCCTAGGGAGATTAGAGTATCGGTCGA | 5.97
CCTTTGGACTGTGACCCCACCTCTCAGACAGCCTAGGGAGATTAGAGTATCGGTCGA | 5.4
TGGGCCAGGTATTTGGACTTTTTGTAGTTTGCCTAGGGAGATTAGAGTATCGGTCGA | 3.34
GTGTTTGTCCTTTGTTGCAATGCTGGAACAGCCTAGGGAGATTAGAGTATCGGTCGA | 1.28
ATTGTGATTCCTGTGATACCTTCTTTGCCTGCCTAGGGAGATTAGAGTATCGGTCGA | 0.781
GTGTCATTGTTATTTACGGTGGGCACCTCAGCCTAGGGAGATTAGAGTATCGGTCGA | 0.235
ATGTTAGGCTGGAAAACTGGGCTGTTATTTGCCTAGGGAGATTAGAGTATCGGTCGA | 0.577
TGCTCATAGCTACGGGTGACCTTGAGCACTGCCTAGGGAGATTAGAGTATCGGTCGA | 3.93
TTTGGACTTTGGACTTGGGACTTTCGAGTTGCCTAGGGAGATTAGAGTATCGGTCGA | 8.22
CCAATTATTGCGAGTTTAGGAGGGTTCCTGGCCTAGGGAGATTAGAGTATCGGTCGA | -0.0269
GGCTAAACCTAGCCCCCTTTCCCTTATCTTGCCTAGGGAGATTAGAGTATCGGTCGA | 2.81
GGAGGGAACAGCAAGACTTTGGCCCTGCAGGCCTAGGGAGATTAGAGTATCGGTCGA | 0.278
CGACCTTTGCTCCCGACTCTGAGGCTCCATGCCTAGGGAGATTAGAGTATCGGTCGA | 5.96
TGCCAGCCCCGAGATAACCCCTCTCCAAGCGCCTAGGGAGATTAGAGTATCGGTCGA | 4.43
AGGGATTCCTGAAGATCGCAGACTTTGGACGCCTAGGGAGATTAGAGTATCGGTCGA | 6.44
GGATATTTGATCAAAGGTCAGCTCTCCTTTGCCTAGGGAGATTAGAGTATCGGTCGA | 5.11
CCCATCGACCTTTGCTCCCGACTCTGAGGCGCCTAGGGAGATTAGAGTATCGGTCGA | 5.95
